Source: PubChem
Most compounds without a hit are left out; they make up all but 5.8% or so of the library.
PINK1 modulator: A Quantitative High throughput Screen to Identify Chemical Modulators of PINK1 Expression; PINK1 immunofluorescence, high-content cytometry, 24 h; Potency, µM (titrated, usually from 76.6 µM), inactives show at the highest dose activation (PINK1 increase), usual class: activators; 410,000 tested, 0.2% active; AID 624263, 2012; active means well fitted activation curve with a large enough effect; inconclusive means small, poorly fitted or top-dose-only effect; cell line not stated here; further: % of control where 0% means no effect; nearly all actives have a fitted effect of over 65% in size
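Cells are seeded, rested 12 hours, then given compound at five concentrations or DMSO for 24 hours. After fixation, blocking and antibody staining, PINK1 amount and mitochondrial localization are scored; CCCP serves as control.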
KB-3-1 cytotox: qHTS assay for MDR1-selective chemotherapeutics: Primary screen using the parental adenocarcinoma cell KB-3-1; KB-3-1 viability, CellTiter-Glo ATP luminescence, 72 h; Potency, µM (top dose mostly 46.1 µM), most hits filed as cytotoxic; 400,000 tested, 1.4% active; further: on the % scale 0 is the no-effect control and ±100 the full control effect; nearly all actives have a fitted effect of over 60% in size
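Using CellTiter-Glo luminescence, growth of non-resistant KB-3-1 adenocarcinoma cells is assessed 72 h after pin-tool compound addition at 37 °C. Normalized responses across the concentration series yield fitted curves.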
SW480 rereplic: A quantitative high throughput screen for small molecules that induce DNA re-replication in SW480 colon adenocarcinoma cells | SW480 DNA re-replication, Hoechst DNA content imaging, 48 h | AID 624297, 2012 | Potency, µM (titrated, usually from 46.1 µM), for the others: top-dose re-replication activation, actives largely listed as activators | 340,000 tested, 1.8% active; further: % of control where 0% means no effect; nearly all actives have a fitted effect of over 55% in size
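Image-based DNA-content assay: after two days of treatment, nuclei were labelled with the DNA dye Hoechst and imaged, and hits were compounds raising the count of nuclei showing high fluorescence intensity.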
ALOX12 inh: Primary qHTS assay for inhibitors of human arachidonate 12S-lipoxygenase (ALOX12): Round 2. Potency, µM (highest dose often 108 µM), for the others: top-dose activity change, negative = inhibition, actives largely listed as inhibitors. 580,000 tested, 1.1% active. purified 12hLO, xylenol orange hydroperoxide absorbance. AID 1671190, 2021. Polyunsaturated fatty acid lipoxygenase ALOX12 (Homo sapiens), P18054; further: on the % scale 0 is the no-effect control and ±100 the full control effect
Target sequence (P18054 whole entry, looked up): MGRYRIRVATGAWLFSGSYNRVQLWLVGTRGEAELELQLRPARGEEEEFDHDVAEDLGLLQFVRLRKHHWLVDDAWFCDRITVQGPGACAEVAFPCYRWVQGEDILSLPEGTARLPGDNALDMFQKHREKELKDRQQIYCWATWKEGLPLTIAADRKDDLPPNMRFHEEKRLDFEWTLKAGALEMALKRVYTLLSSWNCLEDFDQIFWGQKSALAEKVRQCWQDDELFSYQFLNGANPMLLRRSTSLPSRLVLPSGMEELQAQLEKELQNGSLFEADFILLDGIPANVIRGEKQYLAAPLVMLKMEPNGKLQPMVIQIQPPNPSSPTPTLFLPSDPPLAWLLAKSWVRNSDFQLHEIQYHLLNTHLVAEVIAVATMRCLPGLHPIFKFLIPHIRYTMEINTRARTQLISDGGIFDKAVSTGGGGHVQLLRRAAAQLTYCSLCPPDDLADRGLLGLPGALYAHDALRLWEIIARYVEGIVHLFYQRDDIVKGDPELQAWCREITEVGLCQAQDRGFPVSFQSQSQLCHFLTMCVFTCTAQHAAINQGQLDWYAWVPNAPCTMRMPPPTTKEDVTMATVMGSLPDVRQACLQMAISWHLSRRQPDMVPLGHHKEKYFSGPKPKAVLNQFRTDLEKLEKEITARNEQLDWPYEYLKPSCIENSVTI
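Purified human 12hLO (150 nM final) in 25 mM Hepes, 0.01% Triton X-100, pH 7.0 was preincubated 15 min at room temperature with compound. Then 40 uM arachidonic acid was added, 30 min. Hydroperoxide was read by Fe-XO absorbance ratio 573/405 nm.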
MCF10A rereplic: A quantitative high throughput screen for small molecules that induce DNA re-replication in MCF 10a normal breast cells; MCF 10A DNA re-replication, Hoechst nuclear intensity, 48 h; Potency, µM (series often up to 46.1 µM), without a hit: at the top dose activity, positive = re-replication, usual class: activators; 350,000 tested, 2.9% active; AID 624296, 2012; further: % of control where 0% means no effect; nearly all actives have a fitted effect of over 50% in size
KB-V1 cytotox: qHTS assay for MDR1-selective chemotherapeutics: Primary screen using the drug-selected MDR subline cells KB-V1. KB-V1 MDR cells viability, CellTiter-Glo, 72 h. Potency, µM (top dose mostly 46.1 µM), actives largely listed as cytotoxic. 400,000 tested, 3.4% active. AID 1347076, 2019; further: on the % scale 0 is the no-effect control and ±100 the full control effect; nearly all actives have a fitted effect of over 60% in size
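Following 72 h at 37 degrees C with compound, KB-V1 cell viability was read by CellTiter-Glo luminescence, medium being phenol-red-free DMEM plus 10% FBS; concentration-response parameters came from normalized, curve-fitted qHTS data.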
The depositor's hits bear a star; i = inactive; ? = inconclusive; · = no result shown; [ ] = remark or other dose. Unless noted, the call rests on the fitted dose curve; in most records, active means well fitted curve in the direction sought with a large enough effect; inconclusive means small, poorly fitted or top-dose-only effect, or another doubt; inactive means no such curve, though single readings can be large; an effect the other way counts as inactive or inconclusive. Potency means the concentration at half of the fitted maximal effect.

SMILES | PINK1 modulator | KB-3-1 cytotox | SW480 rereplic | ALOX12 inh | MCF10A rereplic | KB-V1 cytotox
O=c1[nH]c(Nc2ccccc2)nc2nccc(-c3ccco3)c12 | · | · | · | 35µM* | · | ·
CCN1C(=O)COc2ccc(NC(=O)c3cc(=O)c4cc(C)ccc4o3)cc21 | · | · | · | 8% | · | ·
COc1ccc(C(=O)c2no[n+]([O-])c2C(=O)c2ccc(OC)cc2)cc1 | 4% | ? | ? | ? | 9.2µM* | ?
C=CCn1c(SCc2csc(-c3ccc(Cl)cc3)n2)nnc1-c1ccccc1OC | 1% | ? | · | -25% | ? | 21µM*
COCCNCCCOc1ccc(C(C)(C)c2ccccc2)cc1 | 20% | i | 2% | ? | 21µM* | ?
COC(=O)c1ccc(/C=N/Nc2nc(C)c(C)s2)cc1 | 1% | i | ? | 0% | 23µM* | i
COc1cccc(CN2CCC2(C)C(=O)Nc2cccc3cccnc23)c1F (stereo unspecified) | 1% | 7.3µM* | · | 20% | · | 7.3µM*
CCN1CCN(c2ccc(NC(=O)COc3ccc(Cl)cc3C)cc2)CC1 | 3% | ? | 15µM* | ? | ? | ?
Cc1ccc(S(=O)(=O)/N=C2\C=C(Nc3cccc(C(=O)O)c3)C(=O)c3ccccc32)cc1 | -1% | 23µM* | ? | -17% | ? | i
Cc1cc(-c2ccc(C)c(S(=O)(=O)NCC3CCN(Cc4ccc(F)cc4)CC3)c2)on1 | 2% | ? | 2.9µM* | 28% | 13% | i
Nc1nnc(SCC(=O)Nc2cccc(S(=O)(=O)N3CCCCC3)c2)s1 | 1% | i | ? | -3% | ? | i
O=C(c1cccc(Cl)c1)N1CCC(c2nn(-c3ccccc3)c(=O)[nH]2)CC1 | · | · | · | -13% | · | ·
CCc1nnc(NC(=O)/C=C/c2ccco2)s1 | 1% | i | -11% | -14% | -2% | i
COc1cccc(Nc2nc3ccccc3c(=O)[nH]2)c1 | 0% | i | -7% | -13% | -9% | i
CC1=C/C(=N\OS(=O)(=O)c2ccccc2)C(C(C)C)=CC1=O | 0% | ? | 3.7µM* | · | 4.1µM* | ?
CCc1cc(=O)n(CC(=O)Nc2cc(OC)c(OC)c(OC)c2)c(-c2ccccc2)n1 | · | · | · | -4% | · | ·
CCC(C)(C)n1nnnc1CN(Cc1ccco1)Cc1cc2cc3c(cc2[nH]c1=O)OCO3 | 6% | i | 15% | · | 18% | ?
OC(COC(c1ccccc1)c1ccccc1)CN1CCc2ccccc2C1 (stereo unspecified) | 22% | i | 29% | 1% | ? | ?
Cc1nnn(-c2nonc2N)c1C(=O)N/N=C/c1ccccc1O | 3% | ? | 2.6µM* | 0% | -4% | ?
C[C@@H]1CCCCO[C@H](CN(C)C(=O)c2ccncc2)[C@H](C)CN([C@@H](C)CO)C(=O)c2cc(NC(=O)c3ccccc3)ccc2O1 | 1% | i | · | 21% | · | i
COc1ccc(OCCn2c(NC(=O)c3cccs3)nc3ccccc32)cc1 | · | · | · | 23% | · | ·
CC(C1=C(CCN(C)C)Cc2ccccc21)c1ccccn1 (stereo unspecified) | -5% | i | 0% | 0% | -2% | 16µM*
N#CCCN(C(=O)CSc1nc(CN2CCOCC2)nc2ccccc12)c1ccccc1F | · | · | · | -8% | · | ·
COc1ccc(COc2ccsc2C(=O)Nc2ccc(Cl)c(Cl)c2)cc1 | 10µM* | i | 12% | -12% | 18µM* | i
O=C(CN1CCN(S(=O)(=O)c2ccc(Br)cc2)CC1)N/N=C/c1ccc(Br)s1 | -1% | i | 3% | -12% | -7% | 21µM*
SMILES | PINK1 modulator | KB-3-1 cytotox | SW480 rereplic | ALOX12 inh | MCF10A rereplic | KB-V1 cytotox
OCc1nc2ccccc2n1Cc1ccc(Cl)cc1 | 0% | i | 1% | 9% | 2% | i
Cn1c(=O)oc2cc(S(=O)(=O)CCC(=O)N3CCN(c4ccccc4F)CC3)ccc21 | 0% | i | -2% | 9% | -2% | ?
CCOC(=O)c1sc(N)c(C(=O)Nc2ccccc2OC)c1C | 9% | ? | 16µM* | ? | 10µM* | 10µM*
O=C(CNC(=O)c1ccccc1Br)N/N=C/c1cc(Br)ccc1O | 2% | i | 7.3µM* | 2% | ? | i
O=C(c1ccccc1F)N1CCN(Cc2cccc(Cl)c2)CC1 | 1%[38.3 µM] | i | 0% | ? | 0% | 21µM*
CC(=O)NN1C(=O)/C(=C2/Sc3ccccc3N2C)SC1=S | 29% | i | -17% | 0% | 0% | i
O=S(=O)(Cc1ccccc1)NCc1cccc(CNS(=O)(=O)Cc2ccccc2)c1 | · | · | · | 35µM* | · | ·
N#CC(=Cc1ccc(O)c(O)c1)C(=O)NCc1ccccc1 | 0% | i | · | 27%[57.4 µM] | · | i
CCOC(=O)Cc1csc(NC(=O)c2ccc(Cl)s2)n1 | 4% | ? | -41% | 0% | 3% | i
CC(OC(=O)C1CCN(c2ccc(C(F)(F)F)cn2)CC1)C(=O)NC1CCCCC1C (stereo unspecified) | 7% | i | 0% | -1% | 1% | 23µM*
Cc1cnc(NC(=O)C(C)Oc2cc(Cl)ccc2Cl)s1 (stereo unspecified) | · | · | · | 42% | · | ·
O=S(=O)([N-]c1nc2ccccc2nc1-n1cc[n+](Cc2ccccc2)c1)c1ccc(Br)cc1 | 3% | i | 18µM* | 0% | 18µM* | i
COc1ccc(Cl)cc1NC(=O)C(=O)c1cn(CC(=O)N2CCOCC2)c2ccccc12 | · | · | · | 16% | · | ·
O=C(NC1CCCCC1)C(c1ccnc2ccccc12)n1c(=O)c(-c2cc3ccccc3[nH]2)nc2ccccc21 (stereo unspecified) | · | ? | · | ? | · | i
S=C(NCc1ccccc1)Nc1cccc2ccccc12 | 0% | i | ? | 45µM* | ? | i
O=C1CC(O)(C(F)F)Oc2ccc3ccccc3c21 (stereo unspecified) | -1% | i | -3% | 322% | -7% | i
CCOc1ccc(N(C)S(=O)(=O)c2cc(-c3cc(C)no3)ccc2OC)cc1 | 1% | i | -36% | -3% | 10% | i
CC12CCC(C(=O)O/N=C3\CC4CCC3(C)C4(C)C)(CC1=O)C2(C)C (stereo unspecified) | · | · | · | 5% | · | ·
O=S(=O)(NCC(Nc1ccc(Cl)cc1)c1ccccc1)c1ccc(Cl)cc1 (stereo unspecified) | -1% | ? | ? | -6% | 3.3µM* | ?
